From PubChem
PABP1 MLLE inh – inhibitors of microRNA-mediated deadenylation, human PABP1 MLLE binding; P11940; GST-MLLE / FITC-PAM2 fluorescence polarization; inhibition, % at 20 µM; hit rate 0.36% among 360,000; AID 588489; in the data active means inhibition above about 35%, passing the limit was not always enough;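 further: plate controls were DMSO wells with GST-MLLE for no effect and wells lacking GST-MLLE protein for full effect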
PABP polyA inh – PABP-poly(A) binding inhibition. PABP-poly(A) RNA binding, fluorescence polarization. inhibition, % at 35 µM. hit rate 1% among 290,000;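 further: calls also rest on retests at 20 µM and on dose response follow-up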
CendR NRP1 mod – modulators of CendR peptide binding to human neuropilin-1 | O14786 | FAM-RPARPAR peptide binding to NRP-1, fluorescence polarization | inhibition, % at 25 µM | hit rate 0.85% among 360,000 | AID 602438;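 active means inhibition or corrected inhibition above about 18%, plus a signal ratio from 0.5 to 1.5, limit read from the data, passing the limit was not always enough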
eIF4H FP inh – inhibitors of RNA binding by human eIF4H; Q15056; eIF4H fluorescence polarization binding assay; inhibition, % at 35 µM; hit rate 0.94% among 290,000;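 further: calls also rest on retests at 20 µM and on dose response follow-up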
An asterisk follows results filed as active; ? = inconclusive; · = no result shown; + = active, no number. Hits are enriched below; roughly 2.1% of the tested compounds scored in any of these assays. Unless noted, how the calls were made is not given here.

SMILES	PABP1 MLLE inh	PABP polyA inh	CendR NRP1 mod	eIF4H FP inh
Cc1ccc(C(=O)O)cc1NC(=S)NC(=O)c1ccc(COc2ccccc2)cc1	21.9	1.0	-4.9	13.9
NC(=O)N/N=C/c1cn(-c2ccccc2)nc1-c1ccccc1	-6.2	-6.3	-5.2	2.4
O=C1C2CC=C(Cl)CC2C(=O)N1CCCCCCN1C(=O)C2CC=C(Cl)CC2C1=O (stereo not drawn)	15.6	99.6*	-3.5	99.4*
Cc1nnc(NC(=O)CSc2nc(C(C)C)nc3ccccc23)s1	37.3*	-12.3	5.1	-3.9
O=C(NCCNC(=O)c1ccc(Br)o1)c1ccc(Br)o1	0.8	3.2	7.8	-3.0
Cc1ccccc1S(=O)(=O)Cc1ccc(C(=O)NCc2cccnc2)o1	3.6	-12.3	49.0*	10.8
O=C(O)c1ccc(Sc2nnc3ccccn23)c([N+](=O)[O-])c1	6.0	-4.4	2.7	-11.4
COC(=O)[C@@]1(Cc2ccc(OC)cc2)[C@H]2c3cc(C(=O)N4CCCC4)n(CCN4CCNC4=O)c3C[C@H]2CN1C(=O)c1ccccc1	·	-6.5	·	-5.9
CSc1ccccc1C(=O)OCC(=O)NC1CC1	2.0	·	3.9	·
Cc1ccc(S(=O)(=O)NC(CC(C)C)C(=O)N2CCCC2)cc1 (stereo not drawn)	1.6	-2.5	5.2	-0.7
O=C(O)C[C@@H]1C(=O)O[C@@H]2C(COC(=O)c3cc(O)c(O)c(O)c3)O[C@@H](OC(=O)c3cc(O)c(O)c(O)c3)[C@@H](OC(=O)c3cc(O)c(O)c4c3[C@H]1[C@H](O)C(=O)O4)[C@H]2OC(=O)c1cc(O)c(O)c(O)c1 (stereo partly drawn)	·	90.7*	·	86.9*
CCN1CCN(C(=S)NC(=O)c2cccc(Br)c2)CC1	-20.1	·	43.4*	·
COc1cccc(N2[C@@H](CC(C)=O)c3ccc(/C=C/C(C)=O)cc3S2(=O)=O)c1	-11.5	·	22.4*	·
COC(=O)/C(=C\c1ccc([N+](=O)[O-])o1)NC(=O)c1ccccc1	-6.4	120.4*	-0.6	127.5
CCSc1nc(=O)n(-c2ccccc2)c(C)c1C(C)=O	-5.9	-6.9	-3.0	-17.1
[O-][n+]1cccc2c(Br)cc(Br)c(O)c21	4.5	44.5	13.3	19.7
Cc1c(CCC(=O)O)c(=O)oc2cc(OCc3ccccc3F)ccc12	12.5	1.6	2.8	-4.3
O=c1[nH]c2cc3c(cc2cc1C(c1nnnn1Cc1ccccc1)N1CCCCCC1)OCCO3 (stereo not drawn)	-14.2	123.7*	-50.2	129.9
Oc1cc(Nc2ccccc2)cc2cccnc12	-6.6	·	-4.5	·
COC(=O)[C@H](CC(C)C)NS(=O)(=O)c1ccccc1	5.3	-3.4	23.0*	6.2
CCN(CC)c1nc2cc(OC)ccc2cc1C#N	-8.9	102.4*	-56.9	?
CCOc1ccc(NC(=O)CN(C)C(=O)c2ccc(-c3ccc(C(C)=O)cc3)o2)cc1OCC	-13.2	·	2.6	·
COc1ccc(CN(C)C(=O)CCNS(=O)(=O)c2ccccc2)c(OC)c1	18.9	·	28.6*	·
CSc1nc(=S)c2[nH]c(=S)[nH]c2[nH]1	34.9	58.7*	-21.9	92.3*
O=C(COC(=O)c1cnccn1)NCCc1ccc(Cl)cc1	-11.6	·	-11.1	·
SMILES	PABP1 MLLE inh	PABP polyA inh	CendR NRP1 mod	eIF4H FP inh
CCOc1ccc(NS(=O)(=O)c2ccc(C(=O)N3CCC3)cc2)cc1	-10.0	16.1	6.6	4.8
Cc1c(NS(=O)(=O)c2cccc(C(=O)Nc3cccc(F)c3)c2)c(=O)n(-c2ccccc2)n1C	2.1	·	-7.2	·
O=[N+]([O-])c1c(Nc2ccc(O)cc2)cc(Cl)c2nonc12	39.2*	4.1	26.3*	9.4
CN1CCCc2cc3c(C(F)(F)F)cc(=O)oc3nc21	135.1	?	38.4*	?
CCOc1ccc(CCNC(=O)COC(=O)c2ccc[nH]c2=O)cc1OCC	-3.1	·	-0.5	·
CC(=O)Nc1nonc1NC(=O)CSc1nc2ccccc2o1	30.3	8.1	1.8	-2.8
O=C(O)C1Sc2[nH]c(=O)sc2C2c3cc(Cl)ccc3OC(=O)C12 (stereo not drawn)	15.0	73.5*	-36.1	14.3
CC1(C)CN(O)CCN1O	16.5	1.9	25.3*	11.8
Cc1cc(=O)oc(C)c1C(=O)Nc1ccc(N(C)C)cc1	-6.0	-7.5	-1.2	-13.9
Cc1ccc(C)c(NC2=C(Cl)C(=O)OC2OC(C)C)c1 (stereo not drawn)	-6.6	67.7*	13.7	+
